Results on ten compounds are retold here after ChEMBL document CHEMBL3988442, “University of Dundee, Small-Polar-MMV Screening Library” (2021).

For some assays here: Potency and affinity values are given separately.

What all share (design): scale not given: direction of the effect not stated beside the values
In assay [1] the target is Protein translocase subunit SecA (Escherichia coli (strain K12)) (UniProt P10408). Description: Assay to Identify E. coli SecA ATPase Inhibitors. In kind it is functional. The settings on record: 30 µM.
Assay [2] has as its target T1, Ubiquitin-activating enzyme e1, putative (Leishmania donovani (strain BPK282A1)) (UniProt E9BSI1).
T1 sequence (whole entry): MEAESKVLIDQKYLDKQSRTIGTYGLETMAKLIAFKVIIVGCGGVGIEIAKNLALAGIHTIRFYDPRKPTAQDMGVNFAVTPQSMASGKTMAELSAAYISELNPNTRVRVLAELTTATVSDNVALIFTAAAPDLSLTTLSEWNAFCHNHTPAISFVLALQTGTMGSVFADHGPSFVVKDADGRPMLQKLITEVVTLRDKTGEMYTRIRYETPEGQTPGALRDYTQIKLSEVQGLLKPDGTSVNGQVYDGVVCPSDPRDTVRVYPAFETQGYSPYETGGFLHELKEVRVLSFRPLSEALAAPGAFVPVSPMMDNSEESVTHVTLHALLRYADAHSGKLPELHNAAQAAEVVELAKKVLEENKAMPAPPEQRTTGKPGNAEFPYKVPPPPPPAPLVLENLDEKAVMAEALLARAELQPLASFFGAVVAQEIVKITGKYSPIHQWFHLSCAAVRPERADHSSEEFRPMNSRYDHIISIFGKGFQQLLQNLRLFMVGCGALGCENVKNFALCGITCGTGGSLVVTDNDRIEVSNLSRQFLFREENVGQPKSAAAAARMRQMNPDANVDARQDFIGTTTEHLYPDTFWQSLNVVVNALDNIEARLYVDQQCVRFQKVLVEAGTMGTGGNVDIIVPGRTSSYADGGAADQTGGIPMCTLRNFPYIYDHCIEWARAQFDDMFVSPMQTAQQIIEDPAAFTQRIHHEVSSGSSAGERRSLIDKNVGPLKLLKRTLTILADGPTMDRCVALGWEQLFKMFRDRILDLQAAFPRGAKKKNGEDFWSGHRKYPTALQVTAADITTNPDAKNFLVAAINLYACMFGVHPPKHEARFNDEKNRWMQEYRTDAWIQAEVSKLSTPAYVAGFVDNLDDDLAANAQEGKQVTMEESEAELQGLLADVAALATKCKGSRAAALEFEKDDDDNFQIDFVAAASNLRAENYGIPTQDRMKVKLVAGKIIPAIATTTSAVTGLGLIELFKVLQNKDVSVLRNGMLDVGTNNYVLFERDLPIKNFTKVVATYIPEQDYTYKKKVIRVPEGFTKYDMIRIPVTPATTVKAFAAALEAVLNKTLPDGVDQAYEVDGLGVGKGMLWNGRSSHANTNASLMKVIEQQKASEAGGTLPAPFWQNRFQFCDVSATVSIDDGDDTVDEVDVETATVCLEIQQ
The assay can be described thus: Leishmania donovani Ubiquitin Activating Enzyme (LdE1). It counts as functional. To be noted: 30 µM.

Assay [3] deals with AMP-activated protein kinase, AMPK (Homo sapiens) (UniProt P54646+O43741+P54619+Q9UGJ0+Q9Y478+Q13131+Q9UGI9). Description: AMP-dependent Kinase enzyme assay. An in vitro enzyme assay that detects ADP turnover that is directly proportional to AMPK activity. This uses naive AMPK that is activated during the assay with MK-8722. It counts as functional. To be noted: 30 µM.
Assay [4] deals with Sialic acid-binding Ig-like lectin 9 (Homo sapiens) (UniProt Q9Y336). Description: Hs-Siglec9 ALPHAscreen SOP 20170721. The settings on record: 10 µM. On the technique in general: In Alpha technology, singlet oxygen from a donor bead excites a nearby acceptor bead.
Assay [5] relates to Trypanosoma cruzi. The assay can be described thus: Trypanosoma cruzi phosphomannomutase and mannose-1-phosphate guanylyltransferase assay. In kind it is functional. The settings on record: 10 µM.
In assay [6] the target is T2, Arginase-2, mitochondrial (Homo sapiens) (UniProt P78540).
T2 sequence (whole entry): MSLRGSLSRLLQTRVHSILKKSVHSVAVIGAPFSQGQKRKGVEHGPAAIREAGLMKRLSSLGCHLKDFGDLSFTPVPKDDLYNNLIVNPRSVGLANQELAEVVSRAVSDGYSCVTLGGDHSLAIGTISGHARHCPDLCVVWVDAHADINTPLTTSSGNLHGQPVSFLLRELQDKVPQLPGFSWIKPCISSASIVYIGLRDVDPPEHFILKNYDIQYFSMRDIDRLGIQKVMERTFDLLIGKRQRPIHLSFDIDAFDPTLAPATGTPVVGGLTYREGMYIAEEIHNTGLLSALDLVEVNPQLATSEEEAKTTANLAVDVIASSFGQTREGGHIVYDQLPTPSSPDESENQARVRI
Description: in vitro enzyme assay to detect the production of urea directly proportional to the activity of Arginase II. Note: in the data most compounds retested in dose-response had high values. In kind it is functional. The settings on record: 33.3 µM.

Assay [7] deals with T3, Proteasome subunit beta (Trypanosoma cruzi) (UniProt O96673).
T3 sequence (whole entry): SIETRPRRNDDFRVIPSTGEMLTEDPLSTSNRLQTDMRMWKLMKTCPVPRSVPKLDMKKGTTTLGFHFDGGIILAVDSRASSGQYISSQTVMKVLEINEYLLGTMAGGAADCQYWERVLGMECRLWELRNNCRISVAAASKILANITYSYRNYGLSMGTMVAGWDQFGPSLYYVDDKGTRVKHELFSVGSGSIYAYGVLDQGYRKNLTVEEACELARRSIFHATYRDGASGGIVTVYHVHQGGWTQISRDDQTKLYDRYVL
Description: Trypanosoma cruzi proteasome chymotrypsin-like activity (TcProtChymo) assay. Note: in the data most compounds retested in dose-response had high values. To be noted: 9.37 µM. It counts as functional.

Assay [8] is filed under the species Homo sapiens. The assay can be described thus: To identify inhibition of the IFN signalling (Jak-Stat) pathway via expression of an eGFP reporter gene under the control of an IFN-stimulated response element (ISRE) containing MxA promoter. It counts as functional. The settings on record: 30 µM. For orientation: Reporter assays use an easily measured gene product as a stand-in for the process of interest.

Assay [9] has as its target T4, Tyrosyl-tRNA synthetase, putative (Trypanosoma cruzi (strain CL Brener)) (UniProt Q4DSP6).
T4 sequence (whole entry): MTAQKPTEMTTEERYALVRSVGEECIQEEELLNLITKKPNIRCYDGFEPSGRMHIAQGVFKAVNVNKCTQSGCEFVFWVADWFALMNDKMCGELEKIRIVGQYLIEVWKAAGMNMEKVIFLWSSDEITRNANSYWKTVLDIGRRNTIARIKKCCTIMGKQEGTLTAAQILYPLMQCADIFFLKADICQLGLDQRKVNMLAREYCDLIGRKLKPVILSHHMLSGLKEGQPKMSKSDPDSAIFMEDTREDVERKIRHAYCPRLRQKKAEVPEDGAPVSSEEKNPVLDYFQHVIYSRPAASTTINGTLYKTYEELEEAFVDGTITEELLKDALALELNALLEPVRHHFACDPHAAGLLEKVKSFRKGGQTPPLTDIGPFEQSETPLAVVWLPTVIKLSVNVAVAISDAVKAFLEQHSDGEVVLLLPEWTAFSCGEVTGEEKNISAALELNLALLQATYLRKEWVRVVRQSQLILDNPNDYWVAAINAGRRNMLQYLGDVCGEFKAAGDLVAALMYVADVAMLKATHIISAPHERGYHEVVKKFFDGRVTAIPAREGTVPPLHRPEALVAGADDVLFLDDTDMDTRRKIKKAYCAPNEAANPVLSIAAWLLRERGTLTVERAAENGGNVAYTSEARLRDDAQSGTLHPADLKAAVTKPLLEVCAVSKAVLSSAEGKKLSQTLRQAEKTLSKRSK
The assay can be described thus: Trypanosoma cruzi tyrosyl tRNA synthetase (TcYRS) _High Tyrosine SOP. Note: in the data most compounds retested in dose-response had high values. It counts as functional. To be noted: 30 µM.

The target of assay [10] is T4, Tyrosyl-tRNA synthetase, putative (Trypanosoma cruzi (strain CL Brener)). Description: Trypanosoma cruzi tyrosyl tRNA synthetase (TcYRS) SOP. In kind it is functional. To be noted: 30 µM.
Assay [11] deals with Chromo domain-containing protein 1 (Saccharomyces cerevisiae (strain ATCC 204508 / S288c) (Baker's yeast)) (UniProt P32657). The assay can be described thus: ScCHD-1 Enzyme Inhibition Assay. Note: in the data most compounds retested in dose-response had high values. To be noted: 30 µM. It counts as functional.
Chromo domain-containing protein 1 (Saccharomyces cerevisiae (strain ATCC 204508 / S288c) (Baker's yeast)), sequence (P32657 whole entry, the tested form may be a part): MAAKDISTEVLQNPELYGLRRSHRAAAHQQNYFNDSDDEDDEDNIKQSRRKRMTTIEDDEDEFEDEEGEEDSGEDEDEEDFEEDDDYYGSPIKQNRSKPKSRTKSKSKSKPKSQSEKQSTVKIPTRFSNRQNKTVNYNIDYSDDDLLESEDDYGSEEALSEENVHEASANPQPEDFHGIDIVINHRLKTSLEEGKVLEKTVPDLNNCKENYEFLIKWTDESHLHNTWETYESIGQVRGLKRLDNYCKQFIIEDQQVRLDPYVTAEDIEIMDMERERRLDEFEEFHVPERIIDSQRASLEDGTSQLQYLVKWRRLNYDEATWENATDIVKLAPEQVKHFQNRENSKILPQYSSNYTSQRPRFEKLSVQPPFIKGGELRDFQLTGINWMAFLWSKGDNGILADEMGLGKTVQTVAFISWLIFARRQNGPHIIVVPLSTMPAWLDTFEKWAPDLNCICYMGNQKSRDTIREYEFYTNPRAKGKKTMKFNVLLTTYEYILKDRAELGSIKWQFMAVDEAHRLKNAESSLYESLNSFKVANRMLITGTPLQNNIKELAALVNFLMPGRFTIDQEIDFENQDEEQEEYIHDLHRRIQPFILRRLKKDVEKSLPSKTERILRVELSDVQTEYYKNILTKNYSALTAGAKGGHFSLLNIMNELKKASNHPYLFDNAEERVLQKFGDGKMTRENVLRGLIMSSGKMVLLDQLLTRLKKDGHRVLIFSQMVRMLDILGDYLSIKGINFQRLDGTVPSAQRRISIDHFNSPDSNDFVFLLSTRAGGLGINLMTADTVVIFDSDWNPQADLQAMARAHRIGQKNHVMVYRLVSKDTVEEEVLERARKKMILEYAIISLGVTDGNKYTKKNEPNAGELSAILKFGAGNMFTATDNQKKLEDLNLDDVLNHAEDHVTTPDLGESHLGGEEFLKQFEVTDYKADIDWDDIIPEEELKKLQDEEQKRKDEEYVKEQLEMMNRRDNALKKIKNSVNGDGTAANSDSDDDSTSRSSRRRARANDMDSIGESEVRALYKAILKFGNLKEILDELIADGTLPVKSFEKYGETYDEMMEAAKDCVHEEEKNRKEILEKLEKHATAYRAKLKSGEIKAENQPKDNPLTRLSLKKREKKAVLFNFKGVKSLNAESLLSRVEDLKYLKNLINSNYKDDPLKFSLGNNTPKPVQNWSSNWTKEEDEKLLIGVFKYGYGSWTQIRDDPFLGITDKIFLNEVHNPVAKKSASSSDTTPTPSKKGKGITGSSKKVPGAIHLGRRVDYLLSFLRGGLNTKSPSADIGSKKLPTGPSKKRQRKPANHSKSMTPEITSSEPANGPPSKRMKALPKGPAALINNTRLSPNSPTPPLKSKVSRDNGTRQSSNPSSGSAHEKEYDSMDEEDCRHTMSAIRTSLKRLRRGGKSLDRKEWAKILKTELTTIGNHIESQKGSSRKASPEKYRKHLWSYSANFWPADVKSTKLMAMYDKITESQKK

Protein translocase subunit SecA (Escherichia coli (strain K12)), sequence (P10408 whole entry): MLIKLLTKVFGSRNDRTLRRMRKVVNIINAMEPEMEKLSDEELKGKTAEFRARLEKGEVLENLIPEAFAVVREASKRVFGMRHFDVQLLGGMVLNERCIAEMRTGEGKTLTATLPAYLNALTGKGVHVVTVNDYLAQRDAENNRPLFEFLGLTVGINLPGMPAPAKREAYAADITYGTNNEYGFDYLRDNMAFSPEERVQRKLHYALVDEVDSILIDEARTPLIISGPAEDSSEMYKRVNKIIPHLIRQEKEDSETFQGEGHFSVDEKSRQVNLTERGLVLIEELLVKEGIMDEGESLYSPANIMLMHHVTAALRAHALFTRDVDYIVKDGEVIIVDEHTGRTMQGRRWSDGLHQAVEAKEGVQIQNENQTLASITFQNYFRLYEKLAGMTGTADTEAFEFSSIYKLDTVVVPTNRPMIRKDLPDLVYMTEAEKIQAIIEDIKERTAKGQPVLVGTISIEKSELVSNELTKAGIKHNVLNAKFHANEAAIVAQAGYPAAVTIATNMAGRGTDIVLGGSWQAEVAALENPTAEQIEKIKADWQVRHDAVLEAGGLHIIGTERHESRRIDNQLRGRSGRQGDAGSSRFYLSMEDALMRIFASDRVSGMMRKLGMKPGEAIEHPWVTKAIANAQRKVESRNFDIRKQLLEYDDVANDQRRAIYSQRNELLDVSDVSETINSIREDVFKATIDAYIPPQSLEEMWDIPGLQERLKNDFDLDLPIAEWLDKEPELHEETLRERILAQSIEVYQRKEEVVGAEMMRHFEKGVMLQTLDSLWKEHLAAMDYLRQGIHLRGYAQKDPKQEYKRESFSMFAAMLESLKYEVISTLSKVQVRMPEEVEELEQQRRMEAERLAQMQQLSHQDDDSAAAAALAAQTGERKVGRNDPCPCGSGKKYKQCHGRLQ
Sialic acid-binding Ig-like lectin 9 (Homo sapiens), sequence (Q9Y336 whole entry): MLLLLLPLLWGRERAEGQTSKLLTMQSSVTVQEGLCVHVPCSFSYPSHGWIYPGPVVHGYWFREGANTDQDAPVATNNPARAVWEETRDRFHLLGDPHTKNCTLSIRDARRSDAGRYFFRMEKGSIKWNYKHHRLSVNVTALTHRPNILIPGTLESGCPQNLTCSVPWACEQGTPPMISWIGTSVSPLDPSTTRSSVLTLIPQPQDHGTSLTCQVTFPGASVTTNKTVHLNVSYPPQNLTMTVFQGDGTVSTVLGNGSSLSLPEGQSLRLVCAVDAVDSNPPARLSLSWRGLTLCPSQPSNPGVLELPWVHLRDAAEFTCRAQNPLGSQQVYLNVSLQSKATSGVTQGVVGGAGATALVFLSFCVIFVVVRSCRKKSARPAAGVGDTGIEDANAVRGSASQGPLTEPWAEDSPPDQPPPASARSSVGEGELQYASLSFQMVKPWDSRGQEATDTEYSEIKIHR

With `O=C(C(CNCc1ccncc1)c1ccccc1)N1CCOCC1` (stereo not given), the Percent Effect was 0.622% in assay [1]; 5.2% in assay [2]; 0.193% in [3]; 1.44% in assay [4]; -6.59% in assay [5]; -8.28% in [6]. Also, the Percent Effect in assay [7] was 18.3%; in assay [8], 17.2%; in assay [9] it was 3.23%; in assay [10] it was 11.1%; in assay [11], -2.54%.
Turning to `Cc1ncccc1O[C@H]1CCN(C(=O)c2cccs2)CC[C@@H]1O`, the Percent Effect is -1.97% in [1]; -9.46% in [2]; 7.91% in [3]; 0.722% in assay [4]; -2.17% in assay [5]; -2.09% in [6]. For the same compound, the Percent Effect in [7] is 2.03%; in assay [8] it was 4.21%; in [9], 1.07%; in [10] it was -1.3%; in assay [11], -0.631%.
As for `O=C(c1cccnc1)N1C[C@@H]2CC[C@H](C1)N(Cc1cc(F)ccc1F)C2`, the Percent Effect is 0.34% in assay [1]; 11% in [2]; 29.4% in assay [3]; -0.061% in assay [4]; 3.33% in assay [5]; 0% in [6]. Besides, the Percent Effect was 10.3% in assay [7]; 21.9% in assay [8]; 7.53% in [9]; 15% in assay [10]; -7.41% in assay [11].
Turning to `CC(NCC1=Cc2cc(Cl)ccc2OC1)c1nnc2n1CCCC2` (stereo not given), the Percent Effect in [1] is -3.07%; in assay [2] it was -2.7%; in assay [3], 3.91%; in assay [4], 2.75%; in assay [5] it was -0.195%; in assay [6], 1.67%. For the same compound, the Percent Effect was 9.38% in assay [7]; -10.3% in [8]; 4.95% in [9]; 1.22% in [10]; -3.29% in [11].
Consider `Cc1nc([C@@H]2C[C@@H]3CCN(C(=O)c4ccnnc4)C[C@H]3O2)sc1C`, for which the Percent Effect in [1] was -3.66%; in [2] it was 18.2%; in assay [3], -2.5%; in [4], -0.581%; in [5], 5.42%; in [6] it was 1.94%. Besides, the Percent Effect in [7] is 14.4%; in assay [8], 16.5%; in [9] it was 4.23%; in assay [10], 16.7%; in assay [11], -7.55%.
Regarding `Cc1cc(C(N)=O)ccc1NC(=O)c1nc(N2CCCC2)ncc1Cl`, the Percent Effect was 0.24% in [1]; 0% in [2]; -4.73% in assay [3]; -1.27% in [4]; -8.4% in [5]; 6.67% in assay [6]. For the same compound, the Percent Effect in assay [7] was 11.1%; in assay [8], 1.42%; in [9], 5.94%; in assay [10] it was 3.66%; in assay [11] it was 2.96%.
As to `Cc1ccc(NC(=O)N2CCC(NC(=O)c3ccc(C)o3)CC2)cc1`, the Percent Effect in assay [1] was -4.11%; in [2], 15.6%; in assay [3], 3.14%; in assay [4] it was 4.46%; in assay [5], 2.45%; in assay [6], 0.632%. In addition, the Percent Effect is 6.39% in assay [7]; 8.38% in assay [8]; 8.57% in assay [9]; 23.5% in assay [10]; -10.9% in assay [11].
For `Cc1ccc(-n2nnc(C(=O)NS(C)(=O)=O)c2C2CC2)cc1`, the Percent Effect in assay [1] is -1.84%; in assay [2], 0%; in assay [3], -7.9%; in [4], 0.772%; in assay [5] it was 7.52%; in assay [6] it was -1.66%. Also, the Percent Effect is -0.179% in assay [7]; 12.9% in assay [8]; 2.97% in [9]; 13.4% in assay [10]; 3.65% in assay [11].
For `CC(C)=CCN(C)C1CCCN(Cc2noc(C)n2)C1` (stereo not given), the Percent Effect in assay [1] was -2.36%; in [2], 18.9%; in assay [3], 22.7%; in assay [4] it was -3.99%; in assay [5], -3.06%; in assay [6] it was 1.29%. For the same compound, the Percent Effect in [7] is 9.7%; in assay [8], 15.7%; in [9] it was 1.98%; in [10], 13.4%; in assay [11], -3.38%.
Take `Cc1nc(C)c(CNC(=O)NC(c2nnc3n2CCC3)C(C)C)s1` (stereo not given): the Percent Effect in [1] is -6.15%; in [2], 0%; in assay [3] it was -0.521%; in assay [4] it was 1.26%; in assay [5] it was -4.1%; in assay [6], -2.08%. The Percent Effect in [7] is 12.8%; in assay [8] it was 8.88%; in assay [9], 5.94%; in assay [10], 11%; in [11], -0.921%.
